Results published in PubChem BioAssay (NCATS).
Records with an inconclusive call do not appear. Activity calls are given as the source filed them. The call rests on the fitted dose curve; in most records, active means well fitted inhibition curve with a large enough effect; inconclusive means small, poorly fitted or top-dose-only effect; inactive means no such curve, though single readings can be large or run the other way.

assay: BET inhibitor-based combinations targeting novel dependencies in MECOM-rearranged (r) AML: OCI-AML3 cell line (AID 2202232); details: CellTiter-Glo luminescence, 48 h; Potency: OCI-AML3 viability; series mostly up to 46 µM; further: nearly all actives have a fitted effect of over 35% in size
In short: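 Each compound was tested at eleven concentrations on cells seeded at 500/well. After two days' incubation, ATP-based luminescence reported viability; responses relative to DMSO and blank wells yielded AUC and cell-line-centred Z-AUC.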
Potency means the concentration at half of the fitted maximal effect.

Structure (SMILES)	Potency
CN(C)C/C=C/C(=O)Nc1ccc(C(=O)Nc2cccc(Nc3ncc(Cl)c(-c4c[nH]c5ccccc45)n3)c2)cc1	0.0833 µM (active)
Nc1ccn(C2CO[C@H](CO)O2)c(=O)n1 (some centres undefined)	inactive
COc1c(OCCCN2CCOCC2)ccc2c3n(c(=NC(=O)c4cnc(N)nc4)nc12)CCN3	0.034 µM (active)
CC(C)n1nc(-c2ccc3oc(N)nc3c2)c2c(N)ncnc21	0.417 µM (active)
CO[C@@H](C)Cn1c(=O)n(C)c2cnc3ccc(-c4cncc(C(C)(C)O)c4)cc3c21	1.18 µM (active)
C[C@@H](Oc1cc(-c2cnn(C3CCNCC3)c2)cnc1N)c1c(Cl)ccc(F)c1Cl	5.9 µM (active)
COCCCc1sc(-c2ccccc2)nc1C(=O)Nc1ccccc1-c1nc2cc(CN3CCCC3)cnc2s1	9.1 µM (active)
O=C(NOCC1CC1)c1ccc(F)c(F)c1Nc1ccc(I)cc1Cl	0.296 µM (active)
Cc1nc(NC(=O)N2CCCC2C(N)=O)sc1-c1ccnc(C(C)(C)C(F)(F)F)c1 (centres undefined)	2.63 µM (active)
Cc1ncc(NC(=O)c2ccc(CN3CCN(C)CC3)c(C(F)(F)F)c2)cc1Nc1nccc(-c2cccnc2)n1	14.8 µM (active)
COC(=O)Nc1ccc(-c2nc(N3CCOCC3)c3cnn(C4CCN(Cc5cccnc5)CC4)c3n2)cc1	2.63 µM (active)
NC1(Cc2ccc(Cl)cc2)CCN(c2ncnc3[nH]ccc23)CC1	6.61 µM (active)
Cn1cnc2c(F)c(Nc3ccc(Br)cc3Cl)c(C(=O)NOCCO)cc21	0.0295 µM (active)
CCCOc1ccc(CCc2nc3cc(-c4c(C)noc4C)ccc3n2CCN2CCOCC2)cc1	16.6 µM (active)
c1cncc(CN2CCC(n3ncc4c(N5CCOCC5)nc(-c5ccc6[nH]ccc6c5)nc43)CC2)c1	7.42 µM (active)
Cn1cc(-c2[nH]c3cc(NC(=O)[C@H](N)C4CCCCC4)cc4c3c2C=NNC4=O)cn1	5.25 µM (active)
COc1ccc(F)c(F)c1C(=O)c1cnc(NC2CCN(S(C)(=O)=O)CC2)nc1N	1.86 µM (active)
CCn1nnc2c(N3CCOCC3)nc(-c3ccc(NC(=O)Nc4ccc(C(=O)N5CCN(C)CC5)cc4)cc3)nc21	0.263 µM (active)

assay: BET inhibitor-based combinations targeting novel dependencies in MECOM-rearranged (r) AML: MV-4-11 cell line (AID 2202233); details: MV-4-11 AML viability, CellTiter-Glo luminescence, 48 h; series mostly up to 46 µM; further: nearly all actives have a fitted effect of over 45% in size
In short: (§1)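 First, 500 cells per well were seeded; next, drugs were pinned as 11-point doses; then plates sat 48 hr in the incubator; finally CellTiter-Glo was added and luminescence read, with AUC and Z-AUC computed.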

Structure (SMILES)	Potency
CN(C)C/C=C/C(=O)Nc1ccc(C(=O)Nc2cccc(Nc3ncc(Cl)c(-c4c[nH]c5ccccc45)n3)c2)cc1	0.0468 µM (active)
Nc1ccn(C2CO[C@H](CO)O2)c(=O)n1 (some centres undefined)	inactive
COc1c(OCCCN2CCOCC2)ccc2c3n(c(=NC(=O)c4cnc(N)nc4)nc12)CCN3	0.0855 µM (active)
CC(C)n1nc(-c2ccc3oc(N)nc3c2)c2c(N)ncnc21	0.0372 µM (active)
CO[C@@H](C)Cn1c(=O)n(C)c2cnc3ccc(-c4cncc(C(C)(C)O)c4)cc3c21	0.332 µM (active)
C[C@@H](Oc1cc(-c2cnn(C3CCNCC3)c2)cnc1N)c1c(Cl)ccc(F)c1Cl	2.35 µM (active)
O=C(NOCC1CC1)c1ccc(F)c(F)c1Nc1ccc(I)cc1Cl	7.42 µM (active)
Cc1nc(NC(=O)N2CCCC2C(N)=O)sc1-c1ccnc(C(C)(C)C(F)(F)F)c1 (centres undefined)	16.6 µM (active)
Cc1ncc(NC(=O)c2ccc(CN3CCN(C)CC3)c(C(F)(F)F)c2)cc1Nc1nccc(-c2cccnc2)n1	3.32 µM (active)
COC(=O)Nc1ccc(-c2nc(N3CCOCC3)c3cnn(C4CCN(Cc5cccnc5)CC4)c3n2)cc1	1.32 µM (active)
NC1(Cc2ccc(Cl)cc2)CCN(c2ncnc3[nH]ccc23)CC1	7.42 µM (active)
CCCOc1ccc(CCc2nc3cc(-c4c(C)noc4C)ccc3n2CCN2CCOCC2)cc1	18.6 µM (active)
c1cncc(CN2CCC(n3ncc4c(N5CCOCC5)nc(-c5ccc6[nH]ccc6c5)nc43)CC2)c1	3.72 µM (active)
Cn1cc(-c2[nH]c3cc(NC(=O)[C@H](N)C4CCCCC4)cc4c3c2C=NNC4=O)cn1	0.263 µM (active)
COc1ccc(F)c(F)c1C(=O)c1cnc(NC2CCN(S(C)(=O)=O)CC2)nc1N	1.32 µM (active)
CCn1nnc2c(N3CCOCC3)nc(-c3ccc(NC(=O)Nc4ccc(C(=O)N5CCN(C)CC5)cc4)cc3)nc21	0.166 µM (active)

assay: BET inhibitor-based combinations targeting novel dependencies in MECOM-rearranged (r) AML: HNT-34 cell line (AID 2202234); details: HNT-34 AML viability, CellTiter-Glo luminescence, 48 h; series mostly up to 46 µM; further: nearly all actives have a fitted effect of over 35% in size
In short: as §1

Structure (SMILES)	Potency
CN(C)C/C=C/C(=O)Nc1ccc(C(=O)Nc2cccc(Nc3ncc(Cl)c(-c4c[nH]c5ccccc45)n3)c2)cc1	0.118 µM (active)
Nc1ccn(C2CO[C@H](CO)O2)c(=O)n1 (some centres undefined)	inactive
COc1c(OCCCN2CCOCC2)ccc2c3n(c(=NC(=O)c4cnc(N)nc4)nc12)CCN3	0.959 µM (active)
CC(C)n1nc(-c2ccc3oc(N)nc3c2)c2c(N)ncnc21	0.0235 µM (active)
CO[C@@H](C)Cn1c(=O)n(C)c2cnc3ccc(-c4cncc(C(C)(C)O)c4)cc3c21	0.372 µM (active)
C[C@@H](Oc1cc(-c2cnn(C3CCNCC3)c2)cnc1N)c1c(Cl)ccc(F)c1Cl	1.18 µM (active)
O=C(NOCC1CC1)c1ccc(F)c(F)c1Nc1ccc(I)cc1Cl	8.33 µM (active)
Cc1ncc(NC(=O)c2ccc(CN3CCN(C)CC3)c(C(F)(F)F)c2)cc1Nc1nccc(-c2cccnc2)n1	0.0295 µM (active)
COC(=O)Nc1ccc(-c2nc(N3CCOCC3)c3cnn(C4CCN(Cc5cccnc5)CC4)c3n2)cc1	1.18 µM (active)
NC1(Cc2ccc(Cl)cc2)CCN(c2ncnc3[nH]ccc23)CC1	7.42 µM (active)
CCCOc1ccc(CCc2nc3cc(-c4c(C)noc4C)ccc3n2CCN2CCOCC2)cc1	14.8 µM (active)
c1cncc(CN2CCC(n3ncc4c(N5CCOCC5)nc(-c5ccc6[nH]ccc6c5)nc43)CC2)c1	2.95 µM (active)
Cn1cc(-c2[nH]c3cc(NC(=O)[C@H](N)C4CCCCC4)cc4c3c2C=NNC4=O)cn1	1.05 µM (active)
COc1ccc(F)c(F)c1C(=O)c1cnc(NC2CCN(S(C)(=O)=O)CC2)nc1N	2.35 µM (active)
CCn1nnc2c(N3CCOCC3)nc(-c3ccc(NC(=O)Nc4ccc(C(=O)N5CCN(C)CC5)cc4)cc3)nc21	0.148 µM (active)
